Measured values reported in PubChem BioAssay AID651965 (National Center for Advancing Translational Sciences (NCATS), 2013).
The campaign covered roughly 340,000 compounds. About 6,400 (1.9%) were called active. Entries that show only a call come without a potency. About 4% were inconclusive and are not listed. Calls come from the whole dose curve; as a rule, active = well fitted falling curve with a large enough effect; inconclusive = small, poorly fitted or top-dose-only effect; inactive = no such curve, though single readings can be large or run the other way. The sample as a whole holds a higher share of actives than the screen did.

target: ATP-dependent Clp protease proteolytic subunit (Bacillus subtilis (strain 168)) (UniProt P80244); assay: qHTS Assay for Activators of ClpP; note: the source files actives as falling curves though it sought activators and does not explain the sign; nearly all actives have a fitted effect of over 65% in size; conditions: purified B. subtilis ClpP, FRET peptide cleavage, 20 min; series mostly up to 57.5 µM
Source text: The Clp protease proteolytic subunit (ClpP) is the core unit of the Clp complex belonging to the peptidase family S14 that hydrolyzes protein into small peptides in the presence of ATP and magnesium. It is ubiquitously expressed and is the major protease in bacteria. […] Unlike common antibiotics that simply interfere with the essential enzyme activity, ADEP binding activates the ClpP core in the absence of the regulatory Clp-ATPases leading to uncontrolled proteolysis and eventually cell death. Activators binding to the docking site on ClpP can also block formation of the ClpXP and ClpA/C-P holoenzyme complexes interfering with the normal biological functions of ClpP and thus have the potential to become new anti-microbials.
To identify activators of ClpP, a FRET based quenching reversal assay was developed using a purified B. subtilis ClpP and a decapeptide substrate (FRET-FV). The FRET-FV is tagged with a fluorescent molecule amino benzoic acid (donor) at the N-terminus and a nitrotyrosine quencher (acceptor) at the C-terminus. FRET-FV cleaves upon activation of ClpP with ADEP treatement and reverses the quenching effect of the nitrotyrosine causing an increase in fluorescence emission signal at 430nm. This assay was used to screen the Molecular Libraries Small Molecule Repository (MLSMR).
NIH Molecular Libraries Probe Production Centers Network [MLPCN]
NIH Chemical Genomics Center [NCGC]
Assay Submitter (PI): Michael Maurizi, National Cancer Institute
Two and a half microL/well of purified enzyme solution (final concentrations 10 microg/mL B. subtilis ClpP in 100 mM Tris/HCl pH8, 100 mM KCl, 0.05% low protease BSA, 2.5% glycerol, 0.01% Tween-20 buffer) was dispensed into 1536-well assay plates (Greiner, black solid, medium-binding plates) with Aurora Discovery BioRAPTR Flying Reagent Dispenser (FRD, Beckton-Dickenson). Compound solution (23 nL) was transferred to the assay plate using Kalypsys pin tool equipped with a 1536-pin tool. […] FRET signals at time 0 and after 20 min room temperature incubation were obtained using the PerkinElmer Envision plate reader with 320nm excitation and 430nm emission filters. Delta FRET value (Time 20 - Time 0) was calculated and normalized to the delta FRET value of positive control ADEP (5.8 microM final concentration) and negative control DMSO and no enzyme wells.

Row | SMILES | Potency
1 | COCC(C)NC(=O)c1ccc(-n2nc(C(F)(F)F)cc2-c2cccs2)cc1 (stereo not given) | inactive
2 | O=S(=O)(c1ccc(F)cc1)n1ccc(-c2cnc(-c3ccccc3)s2)n1 | 20 µM (active)
3 | Cc1cccc(C)c1-n1nnnc1C1(C)CCC(=O)N1CCOc1ccccc1 (stereo not given) | inactive
4 | CCc1ccc(Oc2coc3cc(OC(=O)c4cc5ccccc5oc4=O)ccc3c2=O)cc1 | inactive
5 | COC(=O)c1ccc(OCC(=O)NC(C)(C)C)cc1 | inactive
6 | O=C(Nc1cccc(OCC(=O)N2CCOCC2)c1)C1CCCCC1 | inactive
7 | COC(=O)c1ccc2nc(-c3cccc(Br)c3)c(Cc3ccc(OC)cc3C)n2c1 | inactive
8 | Cc1ccnc(N2CCC(C(=O)NC3CCCCCC3)CC2)n1 | 25.1 µM (active)
9 | CCOC(=O)c1[nH]c2ccc(C)cc2c1N=C(C)N(C)C | inactive
10 | COc1ccccc1C(=O)Nc1ccc(NC(=O)c2ccco2)c(C)c1 | inactive
11 | O=C(Cn1c(=O)n(Cc2ccccc2)c(=O)c2sc3ccccc3c21)Nc1ccccc1F | 28.2 µM (active)
12 | CCC(=O)Nc1cccc(-c2nc3cc(C)ccc3o2)c1 | inactive
13 | C[C@@H]1Cn2cnc(C(=O)Nc3ccc(CNC(=O)OC(C)(C)C)cc3)c2C(=O)N1 | inactive
14 | C=Cc1ccc(C(=O)N2CCCC(CCC(=O)N3CCN(c4ccccn4)CC3)C2)cc1 (stereo not given) | inactive
15 | Nc1nc2ncccn2c1-c1ccccc1 | inactive
16 | OC(c1nnc(-c2ccccc2)o1)c1cccs1 (stereo not given) | inactive
17 | COc1cc(Cl)c(C)cc1NC(=O)[C@@H]1CCCN1C(=O)c1cccs1 | inactive
18 | O=S1(=O)CC(N2CCN(Cc3ccccc3F)CC2)CN1Cc1cn(Cc2ccccc2)nn1 (stereo not given) | inactive
19 | COc1ccc(N2c3ccccc3CN(Cc3ccccc3)[C@@H](C)[C@H]2Cc2ccc(-c3ccccc3)cc2)cc1 | inactive
20 | COC(=O)c1c(C)cc(O)c(C)c1O | inactive
21 | COc1cccc(NC(=O)CSc2nnc(-c3cccnc3)o2)c1 | inactive
22 | Cn1c(=NC(=O)CSCC(=O)N2CCCCC2)sc2ccccc21 | 35.5 µM (active)
23 | CCN(CC)C(=O)C1=C(C)N(Cc2ccc(OC)cc2)C(=O)C(CC(=O)NCc2ccco2)C1 (stereo not given) | inactive
24 | CN(C(=N)N)c1ccc(/C=C2\C=Cc3ccccc32)cc1 | inactive
25 | O=C(NCc1ccccc1)C(c1ccc(F)cc1)N1CCN(C(=O)C2CCCO2)CC1 (stereo not given) | inactive

Row | SMILES | Potency
26 | Cc1cc(=O)oc2cc(OC(C)C(=O)NCCc3ccc(S(N)(=O)=O)cc3)ccc12 (stereo not given) | inactive
27 | CCCNC(=O)c1cc(C2CCCN(C(=O)c3ccc4c(c3)CCO4)C2)on1 (stereo not given) | inactive
28 | CC(=O)Nc1cc(-c2ccc(N3CCN(C)CC3)cc2)cn2c(-c3ccc(F)cc3)cnc12 | inactive
29 | CN(C)C1=C2C=CC=CC2/C(=C2/C=Cc3ccccc32)C=C1 (stereo not given) | inactive
30 | O=S(=O)(c1ccc(Br)cc1)c1nnn2c1nc(NC1CCCCCC1)c1sccc12 | inactive
31 | COc1cc(NC(=O)c2cccs2)ccc1NC(=O)c1ccccc1Cl | 14.1 µM (active)
32 | C=CCNC(=O)c1ccc2nc(-c3ccco3)c(-c3ccco3)nc2c1 | inactive
33 | CCCCOc1ccc(NC(=O)c2cc3c(n(-c4ccc(Cl)cc4)c2=O)CCCC3=O)cc1 | inactive
34 | CC(CCc1ccccc1)NC(=O)c1cnc(Cl)c(Cl)c1 (stereo not given) | inactive
35 | CC(C)c1ccc(Cn2c(COc3ccccc3)nc3ccccc32)cc1 | inactive
36 | COc1ccc(CCNc2cc(C)nc3c(-c4ccc(Cl)cc4)c(C)nn23)cc1OC | 28.2 µM (active)
37 | CCCCCCCCN1C(=O)[C@H](CC(=O)NCc2cccc3ccccc23)C[C@@]2(C(=O)OC)CCCCC=C12 | inactive
38 | CC(=O)c1c(C)[nH]c(C(=O)COc2ccc3c(C)cc(=O)oc3c2)c1C | inactive
39 | CNCCCOc1cc2nc(N3CCCN(C)CC3)nc(NC3CCN(C)CC3)c2cc1OC | inactive
40 | CC(C)c1ccc(OCC(O)CN2CCN(c3ccccn3)CC2)cc1 (stereo not given) | inactive
41 | COc1ccc(CCn2c3c(c(=O)[nH]c2=S)CN(C(C)C)CN3)cc1OC | inactive
42 | CCn1c2ccccc2c2cc(NC(=O)COC(=O)c3cc(S(=O)(=O)N4CCCCC4)ccc3Cl)ccc21 | 10 µM (active)
43 | CN(C)c1ccc(/C=C/C=C/c2ccnc3ccccc23)cc1 | inactive
44 | CS(=O)c1ccc(/C=C2\C=Cc3ccccc32)cc1 (stereo not given) | inactive
45 | Cc1ccc(C(=O)OC(C)CN2CCOCC2)cc1 (stereo not given) | 39.8 µM (active)
46 | CCOC(=O)CSc1nnc(CNC(=O)c2ccco2)n1-c1ccc(F)cc1 | inactive
47 | Cc1cc2nn(-c3ccc(Cl)cc3)nc2cc1NC(=O)C(C)C | inactive
48 | COc1ccc(-c2ccc3[nH]c4c(c3c2)CCN2C[C@H]3[C@H](C)ON(C)[C@H]3C[C@@H]42)cc1 | inactive
49 | CC1=C(C(=O)Nc2cc(C)ccn2)C(c2cnn(C)c2)C2=C(CC(c3ccccc3)CC2=O)N1 (stereo not given) | 31.6 µM (active)
50 | Cc1ccc2c(c1)c1ncnc(N3CCc4ccccc4C3)c1n2C | 31.6 µM (active)
